PLK1 PBD inh: Plk1 (human) PBD binding inhibition | P53350 | Plk1 PBD phosphopeptide binding, fluorescence polarization | inhibition, %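 (tested at about 20 µM)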 | 97,000 compounds, 0.13% hits; in the data active means inhibition above about 34%, passing the limit was not always enough
CYP2C19 act: increases human CYP2C19 enzyme activity; recombinant CYP2C19, luciferin-H EGE luminescence; active compounds read high; 0 = fully inhibited enzyme, 1 = untreated enzyme; 96,000 tested, under 10 active; activation factor at 5 µM;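 active means activation factor of at least 2 at 5 µM in the primary screen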;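 further: 0 = wells with 2.5 mM tranylcypromine and 1 = vehicle-only wells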
CYP2C9 inhib: human CYP2C9 inhibition; CYP2C9 Supersomes, luciferin-H conversion, luminescence; 96,000 compounds, 20% hits; P11712; inhibition, % at 5 µM;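 active means blocking of liver enzyme CYP2C9 beyond about 50% at 5 µM, limit read from the data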
Target sequence (P11712 whole entry, looked up): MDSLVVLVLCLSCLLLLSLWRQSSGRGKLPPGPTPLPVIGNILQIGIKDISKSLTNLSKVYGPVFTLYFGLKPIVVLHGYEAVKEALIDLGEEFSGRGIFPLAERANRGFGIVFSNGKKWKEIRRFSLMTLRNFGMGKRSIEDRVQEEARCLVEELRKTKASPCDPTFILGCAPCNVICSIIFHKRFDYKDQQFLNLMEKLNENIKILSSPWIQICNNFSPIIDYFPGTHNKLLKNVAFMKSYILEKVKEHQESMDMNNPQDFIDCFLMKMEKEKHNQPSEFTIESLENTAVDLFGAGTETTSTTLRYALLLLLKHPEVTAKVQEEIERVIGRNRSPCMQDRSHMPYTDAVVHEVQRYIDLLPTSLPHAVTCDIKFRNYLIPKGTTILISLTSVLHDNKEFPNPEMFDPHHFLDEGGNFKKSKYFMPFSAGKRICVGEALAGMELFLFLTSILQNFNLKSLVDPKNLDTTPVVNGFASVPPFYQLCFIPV
CYP2C19 inh: inhibitors of human CYP2C19; P33261; CYP2C19 Supersomes, luciferin-H EGE luminescence, 30 min; inhibition, % at 5 µM; 96,000 compounds, 21% hits; AID 778;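 active means CYP2C19 inhibition above a set limit at 5 µM in the primary screen, cut at about 50% in these data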;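 further: plate controls were negative control wells for no effect and 2.5 mM tranylcypromine positive control for full effect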
CYP2C9 act: CYP2C9 (human) activation | 96,000 compounds, 1.4% hits | AID 1024 | recombinant CYP2C9, luciferin-H conversion, luminescence; active compounds read high; factor 1 = untreated enzyme, 0 = blocked | activation factor at 5 µM | P11712;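 active means activation factor of 2 or more for CYP2C9 at a 5 µM dose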;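 further: 0 = sulfaphenazole-blocked wells and 1 = vehicle-only wells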
PLK1 kinase inh: PLK1 (human) kinase inhibition | recombinant PLK1 kinase, TR-FRET peptide phosphorylation | inhibition, % at 10 µM | 97,000 compounds, 0.53% hits | AID 619;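 active means inhibition of 50% or more in the single-concentration screen; inactive means inhibition below 50%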;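 further: 0% = DMSO max control and 100% = H-89 dihydrochloride min control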
The depositor's hits bear a star; x = no result shown. The list is not random: actives were taken first. Their share in the collection is about 28%.

SMILES | PLK1 PBD inh | CYP2C19 act | CYP2C9 inhib | CYP2C19 inh | CYP2C9 act | PLK1 kinase inh
COC(=O)CCC(=O)c1oc2ccc(Br)cc2c1N | 26 | x | x | x | x | -12
Cc1ccc(S(=O)(=O)NCCc2ccncc2)cc1 | -12 | 0 | 51* | 97* | 0.5 | -10
Cn1c(C(=O)N2CCC(C(=O)N3CCOCC3)CC2)cc2sccc21 | x | 1.1 | -2 | -8 | 1 | x
O=C(CCN1C(=O)COc2ccccc21)NCCCN1CCc2ccccc2C1 | 25 | 0.9 | 10 | 8 | 0.9 | -9
Cc1ccc(S(=O)(=O)Nc2nc(C)c(NC(=O)OCCCl)s2)cc1 | -22 | 1 | 89* | 4 | 0.1 | -4
CC1=C(CC(=O)c2ccccc2)C(=O)c2ccccc2C1=O | -28 | 0.4 | 68* | 63* | 0.3 | -6
CCCSc1nc(N2CCOCC2)c2c(c1C#N)CC(C)(C)SC2 | -10 | 0.7 | 66* | 35 | 0.3 | 6
CCOc1ccc(C2c3c(oc4cc(C)c(C)cc4c3=O)C(=O)N2CCCN(C)C)cc1OC (stereo not given) | -28 | 0.9 | 56* | 11 | 0.4 | -3
CCCNC(=O)CS(=O)Cc1nc(-c2ccccc2C)oc1C (stereo not given) | -24 | 0.9 | 0 | 8 | 1 | -13
CCC(C)NC(=O)CSc1nnc(-c2ccncc2)n1-c1ccc(OC)cc1 (stereo not given) | 40 | 0 | 86* | 100* | 0.1 | -7
CCn1c(COc2ccccc2C)nnc1SCC(=O)CC(=O)Nc1ccccc1 | -3 | 0.7 | 55* | 35 | 0.5 | -4
CCOc1ccc(C(=O)Nc2ccc(Cl)cn2)cc1Cl | 11 | 0.8 | 2 | 16 | 1 | 4
CC(C)NC(=O)N1CCOCCOCCN(C(=O)NC(C)C)CCOCCOCC1 | 1 | 1 | 9 | -4 | 0.9 | -3
CN(C)c1ccc(CNC2CC(C)(C)NC(C)(C)C2)cc1 | 6 | 1.2 | -19 | -17 | 1.2 | -12
CCc1c(C)nc(SCCOc2ccc(OC)cc2)[nH]c1=O | 3 | 0.3 | 62* | 66* | 0.4 | -10
CCn1c(COc2ccccc2)nnc1SCC(=O)Nc1cc(OC)ccc1OC | 3 | 0.7 | -74 | 28 | 1.7 | -13
Cc1c(C(=O)N2CCN(c3ccccc3F)CC2)sc2ncn(CC(=O)N3CCOCC3)c(=O)c12 | -2 | 1 | 11 | 3 | 0.9 | -6
COc1ccc(C2CC(c3cccc(OC)c3OC)n3nnnc3N2)cc1 (stereo not given) | x | 0 | 65* | 96* | 0.3 | x
Cn1c(=O)c2cc(S(=O)(=O)NC(C(=O)NCc3cccnc3)c3ccccc3)ccc2n(C)c1=O (stereo not given) | -3 | 0.7 | 13 | 29 | 0.9 | -1
O=C(Nc1cc(Cl)ccc1Cl)c1ccc(OC(=O)c2ccco2)cc1 | 4 | 1.1 | -51 | -8 | 1.5 | -5
CCOC(=O)Cc1csc(NC(=O)CSc2nncn2C)n1 | -10 | x | x | x | x | -14
Cn1c(COc2ccccc2)nnc1SCC(=O)Nc1ccc2c(c1)OCO2 | x | 0.6 | 36 | 37 | 0.6 | x
Cc1ccc(NC(=O)CSCC(=O)N2c3ccccc3CCc3ccccc32)cc1 | 19 | 0.5 | 63* | 54* | 0.4 | -12
O=C(c1cccs1)N1CCN(Cc2ccncc2)CC1 | 2 | 0.1 | 74* | 88* | 0.3 | 1
CC(C)CNC(=O)C1CCN(c2ccc(S(=O)(=O)N3CCOCC3)cc2)CC1 | 17 | 1.1 | 28 | -14 | 0.7 | -9
SMILES | PLK1 PBD inh | CYP2C19 act | CYP2C9 inhib | CYP2C19 inh | CYP2C9 act | PLK1 kinase inh
Cc1nc2ccc(S(=O)(=O)NCC(=O)N3CCC(C)CC3)cc2s1 | 7 | 0.5 | 14 | 50* | 0.9 | -11
COC(=O)c1ccc(-c2ccco2)n1Cc1cc(C)ccc1C | 9 | 1.1 | 7 | -13 | 0.9 | -6
CN1CCN(C2=C(Cl)C(=O)N(Cc3ccccc3)C2=O)CC1 | 14 | 0.4 | 14 | 64* | 0.9 | -10
CC(C)(C)c1cn(-c2ccc(F)cc2)c(=S)[nH]1 | -8 | 0.4 | -18 | 63* | 1.2 | -9
COc1ccccc1N1CCN(C(=O)c2ccncc2)CC1 | -28 | 0 | 86* | 100* | 0.1 | -12
COCCOC(=O)C1=C(C)OC(N)=C(C#N)C1c1ccc2c(c1)OCO2 (stereo not given) | 0 | 0.2 | 68* | 80* | 0.3 | 18
CCN(CCCNC(=O)CCn1c(=O)[nH]c2ccccc2c1=O)c1ccccc1 | 6 | 0.4 | 25 | 62* | 0.8 | -10
O=C(O)c1[nH]c2ccccc2c1NS(=O)(=O)Cc1ccccc1 | 17 | 1 | 27 | 5 | 0.7 | -18
CCCC(=O)C1C(=O)CC(CC(C)SCC)CC1=O (stereo not given) | 11 | 0.8 | 28 | 16 | 0.7 | -10
COc1ccc(S(=O)(=O)N2CCN(c3ccc(C)cc3C)CC2)cc1OC | -3 | 0.5 | 52* | 46 | 0.5 | -23
C/C(=N/NS(=O)(=O)c1ccc(Br)cc1)c1ccc(NC(=O)c2ccc(C)o2)cc1 | 28 | 0.5 | 98* | 50 | 0 | -2
O=C(c1ccccc1)N(CCN1CCOCC1)C1(C(=O)Nc2ccccc2)CCCCC1 | x | 0.3 | 23 | 69* | 0.8 | x
COCCSc1ccccc1C(=O)Nc1ccncc1 | 23 | 0.1 | 84* | 92* | 0.2 | -8
O=c1c2cn[nH]c2nc(SCc2ccc3c(c2)OCCO3)n1-c1ccccc1 | 16 | 0.1 | 88* | 90* | 0.1 | 13
COc1ccc(C2C=C(c3ccc(C)cc3)Nc3ncnn32)cc1 (stereo not given) | 1 | 0.7 | 34 | 28 | 0.7 | -11
N#CCc1ccc(NS(=O)(=O)c2cccs2)cc1 | x | 0.1 | 72* | 86* | 0.3 | x
COc1cc(NC(=O)CN(C)S(=O)(=O)c2ccc3c(c2)CCC(=O)N3)cc(OC)c1 | 15 | 0.7 | 62* | 28 | 0.4 | -2
CCOC(=O)C1CCN(S(=O)(=O)c2c(C)n(C)c(=O)n(C)c2=O)CC1 | -18 | 1 | -7 | 2 | 1.1 | -6
Cc1cccc(C)c1NC(=O)Cn1cnc2c(=O)n(C)c(=O)n(C)c21 | 16 | 1.1 | -6 | -5 | 1.1 | 14
Cn1c(=O)c2c(nc(SCC(=O)NC34CC5CC(CC(C5)C3)C4)n2C)n(C)c1=O | 14 | 0.8 | -1 | 20 | 1 | -4
CCN(CC)S(=O)(=O)c1csc(C(=O)NC2CCCCC2)c1 | -12 | 1 | 62* | 2 | 0.4 | -9
O=c1c(Cl)c(N2CCCCC2)cnn1-c1nc2ccccc2[nH]1 | -1 | 0.4 | 24 | 62* | 0.8 | -4

Source: PubChem BioAssay (several laboratories)
